Test results as given in the supplement of paper PMC10849652.
Of roughly 7,900 targets only a part is listed; those with a hit were picked by preference. About 0.6% of all pairs of compound and target were hits.

Columns and labels:
Assay in all cases: log2 fold change, soluble protein after heating vs DMSO (PISA); higher = thermal stabilisation; K562 cells, 10 uM, 30 min; active = over 0.2 and 3.5 SD of the protein, either way, in both replicates (recomputed)
[1] = compound: C1COCCN1CCN2C3=CC=CC=C3N=C2NC(=O)C4=CC(=CC=C4)[N+](=O)[O-] [IRAK-1-4 Inhibitor I]
Procedure, shortened: (§1)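 For each measurement, 10 μM compound was applied for 30 min to K562 cells at 2×10^6 cells/mL. Aliquots were heated for 3 min across 48°C-58°C, pooled, and extracted in PBS with 0.5% NP-40 at 4°C; the supernatant after 21,000xg for 90 min was soluble protein. This was quantified by TMTpro 16plex LC-MS/MS with channel sums equalised, and thermal stability was reported relative to control samples from duplicates, on a log2 fold-change scale.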

[2] = compound: C=CC(=O)N1CCC[C@@H](n2nc(-c3ccc(Oc4ccccc4)cc3)c3c(N)ncnc32)C1 [ibrutinib]
Procedure, shortened: as §1

[3] = compound: CC(=O)c1cnc2ccc(-c3cc(Cl)c(O)c(Cl)c3)nc2c1N[C@H]1CC[C@H](CN(C)C)CC1
Procedure, shortened: as §1

[4] = compound: CC(C)(C)Cn1c(N)nc2ccc(-c3[nH]c(C(C)(C)C)nc3-c3ccc(F)cc3)nc21 [ralimetinib]
Procedure, shortened: as §1

[5] = compound: CC(C)(O)CC(=O)NCCn1ccc2ncnc(Nc3ccc(Oc4cccc(C(F)(F)F)c4)c(Cl)c3)c21
Procedure, shortened: as §1

[6] = compound: CC(C)C1=C2N=C(C=C(N2N=C1)NCC3=CC=CC=C3)NCCCCCCN
Procedure, shortened: as §1

[7] = compound: CC(C)C[C@@H](C=O)NC(=O)[C@H](CC(C)C)NC(=O)[C@H](CC(C)C)NC(=O)OCc1ccccc1
Procedure, shortened: as §1

[8] = compound: CC(C)N(C[C@H]1O[C@@H](n2cnc3c(N)ncnc32)[C@H](O)[C@@H]1O)[C@H]1C[C@@H](CCc2nc3cc(C(C)(C)C)ccc3[nH]2)C1 [pinometostat]
Procedure, shortened: as §1

[9] = compound: CC1=C(C(CC(=O)N1)C2=CC=C(C=C2)C(F)(F)F)C(=O)NC3=C(C=C4C(=C3)C=NN4)F
Procedure, shortened: as §1

[10] = compound: CC1=C(C2=C(C=C1)C(=O)C3=CC=CC=C3N2CCCN)C
Procedure, shortened: as §1

[11] = compound: CC1=C(C=C(C=C1)NC(=O)C2=CC(=CC=C2)C(C)(C)C#N)NC3=CC4=C(C=C3)N=CN(C4=O)C
Procedure, shortened: as §1

[12] = compound: CC1=C(C=C(C=C1)NC(=O)C2=CC(=CC=C2)N(C)C)NC(=O)C3=CC=C(C=C3)O
Procedure, shortened: as §1

[13] = compound: CC1=CC=C(C=C1)SC2=C3C=C(SC3=CN=C2)C(=O)N
Procedure, shortened: as §1

[14] = compound: CC1=NC(=CC=C1)C2=C(N=C(N2)C(C)(C)C)C3=CC4=NC=CN=C4C=C3
Procedure, shortened: as §1

[15] = compound: CCCCN(Cc1ccc(C(=O)NO)cc1)C(=O)Nc1ccccc1 [Nexturastat A]
Procedure, shortened: as §1

[16] = compound: CCCS(=O)(=O)Nc1ccc(F)c(C(=O)c2c[nH]c3ncc(-c4ccc(Cl)cc4)cc23)c1F [vemurafenib]
Procedure, shortened: as §1

[17] = compound: CCCS(=O)(=O)Nc1ccc(F)c(C(=O)c2c[nH]c3ncc(Cl)cc23)c1F
Procedure, shortened: as §1

[18] = compound: CCCc1cc(C)[nH]c(=O)c1CNC(=O)c1cc(-c2ccnc(N3CCN(C)CC3)c2)cc2c1cnn2C(C)C
Procedure, shortened: as §1

[19] = compound: CCN(CC)Cc1ccc2cc(COC(=O)Nc3ccc(C(=O)NO)cc3)ccc2c1 [givinostat]
Procedure, shortened: as §1

[20] = compound: CCN(CCCOc1ccc2c(Nc3cc(CC(=O)Nc4cccc(F)c4)[nH]n3)ncnc2c1)CCOP(=O)(O)O [barasertib]
Procedure, shortened: as §1

Measured: log2 fold change

NOL11 (UniProt Q9H8H0)
inactive: [1] 0.036 | [2] 0.031 | [3] 0.002 | [4] -0.028 | [5] 0.037 | [6] 0.21 | [7] -0.017 | [8] -0.014 | [9] -0.002 | [11] -0.023 | [12] 0.029 | [13] 0.004 | [14] 0.013 | [15] -0.024 | [16] -0.026 | [17] 0.003 | [18] -0.016 | [19] 0.015 | [20] -0.021
active: [10] 0.304

NME7 (UniProt Q9Y5B8)
Chain of UniProt Q9Y5B8 (Q9Y5B8 whole entry, looked up): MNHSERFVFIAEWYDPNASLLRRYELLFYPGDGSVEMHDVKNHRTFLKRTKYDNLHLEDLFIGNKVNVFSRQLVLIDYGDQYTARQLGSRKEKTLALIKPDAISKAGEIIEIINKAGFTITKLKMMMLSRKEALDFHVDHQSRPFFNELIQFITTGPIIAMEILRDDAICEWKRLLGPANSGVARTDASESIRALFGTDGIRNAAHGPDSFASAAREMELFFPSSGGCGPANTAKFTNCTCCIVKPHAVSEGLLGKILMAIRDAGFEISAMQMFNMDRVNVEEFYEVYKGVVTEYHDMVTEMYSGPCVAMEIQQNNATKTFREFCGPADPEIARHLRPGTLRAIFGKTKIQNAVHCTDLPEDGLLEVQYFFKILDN
inactive: [1] 0.056 | [2] -0.054 | [3] -0.038 | [4] 0.095 | [5] -0.116 | [6] -0.066 | [7] 0.059 | [8] 0.065 | [10] -0.086 | [11] -0.008 | [12] -0.089 | [13] -0.021 | [14] 0.059 | [15] 0.024 | [16] -0.037 | [17] 0.081 | [18] -0.06 | [19] -0.202 | [20] 0.042

MKRN2 (UniProt Q9H000)
Chain of UniProt Q9H000 (Q9H000 whole entry, looked up): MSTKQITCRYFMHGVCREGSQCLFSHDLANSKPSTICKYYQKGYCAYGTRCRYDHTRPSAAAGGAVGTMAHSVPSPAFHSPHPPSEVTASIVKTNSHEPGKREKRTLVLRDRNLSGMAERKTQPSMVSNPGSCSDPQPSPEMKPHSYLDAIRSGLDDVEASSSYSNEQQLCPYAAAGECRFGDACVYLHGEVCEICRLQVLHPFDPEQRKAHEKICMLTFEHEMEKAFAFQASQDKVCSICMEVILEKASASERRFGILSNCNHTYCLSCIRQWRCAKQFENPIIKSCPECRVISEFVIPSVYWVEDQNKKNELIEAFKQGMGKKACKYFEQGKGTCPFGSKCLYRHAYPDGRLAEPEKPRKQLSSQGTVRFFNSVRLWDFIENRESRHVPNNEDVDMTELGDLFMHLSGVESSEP
inactive: [1] -0.063 | [2] 0.026 | [3] -0.137 | [4] 0.034 | [5] 0.017 | [6] 0.032 | [7] 0.089 | [8] 0.094 | [9] -0.017 | [10] -0.064 | [11] 0.147 | [12] 0.059 | [13] -0.002 | [14] 0.086 | [15] 0.091 | [16] 0.095 | [17] 0.035 | [18] -0.045 | [19] 0.083 | [20] -0.098

MSL1 (UniProt Q68DK7)
Chain of UniProt Q68DK7 (Q68DK7 whole entry, looked up): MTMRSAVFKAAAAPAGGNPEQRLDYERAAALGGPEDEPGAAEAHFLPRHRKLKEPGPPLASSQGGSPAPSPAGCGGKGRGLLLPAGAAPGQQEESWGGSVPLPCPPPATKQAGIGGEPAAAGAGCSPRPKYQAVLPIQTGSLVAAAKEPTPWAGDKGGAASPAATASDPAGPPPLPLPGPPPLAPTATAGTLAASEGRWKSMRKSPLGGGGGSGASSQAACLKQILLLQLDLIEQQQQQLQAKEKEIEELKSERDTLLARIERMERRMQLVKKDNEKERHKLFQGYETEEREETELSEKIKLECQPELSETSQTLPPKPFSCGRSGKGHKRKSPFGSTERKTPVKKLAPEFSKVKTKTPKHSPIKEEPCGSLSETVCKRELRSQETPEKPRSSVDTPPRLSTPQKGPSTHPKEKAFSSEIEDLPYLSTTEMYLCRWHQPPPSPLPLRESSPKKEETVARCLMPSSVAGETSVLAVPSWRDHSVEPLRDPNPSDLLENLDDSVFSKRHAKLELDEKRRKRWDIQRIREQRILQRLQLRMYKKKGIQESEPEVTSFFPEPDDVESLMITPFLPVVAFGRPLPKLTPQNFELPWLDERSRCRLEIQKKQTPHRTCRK
inactive: [1] 0.007 | [2] 0.01 | [3] -0.039 | [4] 0.184 | [5] -0.086 | [6] 0.071 | [7] -0.005 | [8] -0.1 | [9] -0.022 | [11] -0.014 | [12] 0.037 | [13] -0.026 | [14] 0.039 | [15] 0.185 | [16] -0.02 | [17] -0.001 | [18] 0.05 | [19] 0.197 | [20] -0.002

NRGN (UniProt Q92686)
inactive: [1] 0.151 | [2] 0.079 | [3] 0.034 | [4] 0.007 | [5] 0.053 | [6] 0.058 | [7] -0.199 | [8] 0.21 | [9] 0.108 | [12] -0.168 | [13] 0.087 | [14] -0.171 | [15] 0.143 | [17] 0.032 | [19] -0.034 | [20] -0.14

MLX (UniProt Q9UH92)
Chain of UniProt Q9UH92 (Q9UH92 whole entry, looked up): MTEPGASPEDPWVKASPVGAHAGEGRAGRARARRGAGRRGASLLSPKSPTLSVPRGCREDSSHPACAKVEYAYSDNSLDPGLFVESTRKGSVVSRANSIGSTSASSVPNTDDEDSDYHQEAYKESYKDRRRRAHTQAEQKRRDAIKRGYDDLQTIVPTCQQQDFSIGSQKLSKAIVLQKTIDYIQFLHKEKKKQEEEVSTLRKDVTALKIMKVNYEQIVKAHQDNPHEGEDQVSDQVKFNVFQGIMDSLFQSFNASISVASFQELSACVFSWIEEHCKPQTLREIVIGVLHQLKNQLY
inactive: [1] -0.033 | [2] -0.058 | [3] -0.132 | [4] 0.077 | [5] -0.163 | [6] -0.236 | [7] 0.14 | [8] 0.016 | [9] 0.043 | [10] -0.008 | [11] 0.035 | [12] -0.027 | [13] 0.082 | [14] 0 | [15] 0.009 | [17] 0.008 | [18] 0.071 | [19] 0.047 | [20] 0.117

NUDT16 (UniProt Q96DE0)
Chain of UniProt Q96DE0 (Q96DE0 whole entry, looked up): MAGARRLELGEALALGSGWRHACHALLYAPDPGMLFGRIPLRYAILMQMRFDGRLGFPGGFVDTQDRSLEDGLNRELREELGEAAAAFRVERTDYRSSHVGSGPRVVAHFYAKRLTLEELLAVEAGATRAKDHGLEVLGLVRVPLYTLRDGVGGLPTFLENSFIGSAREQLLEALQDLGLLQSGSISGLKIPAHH
inactive: [1] 0.049 | [2] 0.03 | [3] 0.022 | [4] -0.039 | [5] 0.005 | [6] 0.066 | [7] -0.001 | [8] -0.001 | [9] 0.017 | [10] 0.004 | [11] -0.031 | [12] -0.005 | [13] -0.008 | [14] -0.03 | [15] -0.003 | [16] 0.163 | [17] 0.019 | [18] -0.041 | [19] -0.006 | [20] 0.028

MLST8 (UniProt Q9BVC4)
Chain of UniProt Q9BVC4 (Q9BVC4 whole entry, looked up): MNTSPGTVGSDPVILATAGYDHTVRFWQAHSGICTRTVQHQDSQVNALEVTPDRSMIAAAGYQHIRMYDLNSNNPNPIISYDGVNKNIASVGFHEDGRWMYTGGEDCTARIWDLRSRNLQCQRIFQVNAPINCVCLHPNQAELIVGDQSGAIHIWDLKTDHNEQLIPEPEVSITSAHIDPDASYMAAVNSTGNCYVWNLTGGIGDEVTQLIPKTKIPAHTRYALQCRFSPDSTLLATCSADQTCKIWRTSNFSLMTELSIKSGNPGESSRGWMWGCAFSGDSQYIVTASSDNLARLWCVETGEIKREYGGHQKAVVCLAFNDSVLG
inactive: [1] 0.002 | [2] -0.048 | [3] 0.099 | [5] -0.049 | [6] -0.136 | [8] -0.093 | [9] 0.02 | [10] 0.037 | [11] 0.118 | [13] 0.094 | [14] -0.079 | [15] 0.001 | [16] 0.009 | [17] 0.031 | [18] -0.035 | [19] -0.058 | [20] 0.038

MMADHC (UniProt Q9H3L0)
Chain of UniProt Q9H3L0 (Q9H3L0 whole entry, looked up): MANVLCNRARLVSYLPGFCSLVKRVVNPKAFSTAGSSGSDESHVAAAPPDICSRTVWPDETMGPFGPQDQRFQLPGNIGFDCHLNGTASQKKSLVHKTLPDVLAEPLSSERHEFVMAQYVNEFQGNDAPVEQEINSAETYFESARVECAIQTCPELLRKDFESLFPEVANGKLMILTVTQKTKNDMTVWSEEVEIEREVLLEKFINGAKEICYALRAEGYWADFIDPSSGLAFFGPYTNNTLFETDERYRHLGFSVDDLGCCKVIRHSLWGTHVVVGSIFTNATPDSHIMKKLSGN
inactive: [1] 0.014 | [2] -0.056 | [3] -0.011 | [4] 0.073 | [6] 0.039 | [7] 0.076 | [8] 0.182 | [9] -0.118 | [10] -0.137 | [12] 0.001 | [13] -0.078 | [14] -0.078 | [16] 0.067 | [17] -0.057 | [18] 0.108 | [19] 0.04 | [20] 0.029

MRPL34 (UniProt Q9BQ48)
active: [10] -0.51
inactive: [1] -0.046 | [2] 0.107 | [3] 0.092 | [4] 0.164 | [5] 0.042 | [6] -0.137 | [7] 0.102 | [8] 0.196 | [9] 0.086 | [11] -0.022 | [12] -0.01 | [13] 0.019 | [14] -0.052 | [15] 0.259 | [16] -0.062 | [17] 0.051 | [18] 0.066 | [19] -0.021 | [20] 0.022

NPM3 (UniProt O75607)
Chain of UniProt O75607 (O75607 whole entry, looked up): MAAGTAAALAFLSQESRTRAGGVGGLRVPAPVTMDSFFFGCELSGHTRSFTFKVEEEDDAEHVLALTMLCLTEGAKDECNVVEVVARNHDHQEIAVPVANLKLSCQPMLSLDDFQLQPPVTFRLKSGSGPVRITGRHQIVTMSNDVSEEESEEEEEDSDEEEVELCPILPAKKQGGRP
active: [10] -0.521
inactive: [1] -0.057 | [2] -0.016 | [3] -0.004 | [4] 0.045 | [6] 0.078 | [7] 0.053 | [8] 0.052 | [9] 0.088 | [11] 0.003 | [12] -0.004 | [13] -0.005 | [14] -0.056 | [16] -0.04 | [17] 0.041 | [18] -0.015 | [19] 0.019 | [20] -0.083

OTUD6B (UniProt Q8N6M0)
Chain of UniProt Q8N6M0 (Q8N6M0 whole entry, looked up): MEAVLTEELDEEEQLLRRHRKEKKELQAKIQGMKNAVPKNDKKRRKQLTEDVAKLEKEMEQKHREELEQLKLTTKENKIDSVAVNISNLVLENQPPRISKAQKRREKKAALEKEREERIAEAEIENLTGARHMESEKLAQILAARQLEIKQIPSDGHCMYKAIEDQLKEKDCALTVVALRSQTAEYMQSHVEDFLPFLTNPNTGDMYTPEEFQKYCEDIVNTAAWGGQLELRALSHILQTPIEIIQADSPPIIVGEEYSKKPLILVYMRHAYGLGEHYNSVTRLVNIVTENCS
inactive: [1] -0.046 | [2] -0.017 | [3] -0.02 | [4] 0.036 | [5] -0.049 | [7] 0.029 | [8] 0.053 | [9] 0.078 | [10] -0.015 | [11] 0.045 | [12] -0.002 | [13] 0.124 | [14] 0.007 | [15] 0.044 | [16] 0.035 | [17] 0.14 | [18] 0.084 | [19] -0.02 | [20] 0.096
active: [6] -0.269

NAGPA (UniProt Q9UK23)
Chain of UniProt Q9UK23 (Q9UK23 whole entry, looked up): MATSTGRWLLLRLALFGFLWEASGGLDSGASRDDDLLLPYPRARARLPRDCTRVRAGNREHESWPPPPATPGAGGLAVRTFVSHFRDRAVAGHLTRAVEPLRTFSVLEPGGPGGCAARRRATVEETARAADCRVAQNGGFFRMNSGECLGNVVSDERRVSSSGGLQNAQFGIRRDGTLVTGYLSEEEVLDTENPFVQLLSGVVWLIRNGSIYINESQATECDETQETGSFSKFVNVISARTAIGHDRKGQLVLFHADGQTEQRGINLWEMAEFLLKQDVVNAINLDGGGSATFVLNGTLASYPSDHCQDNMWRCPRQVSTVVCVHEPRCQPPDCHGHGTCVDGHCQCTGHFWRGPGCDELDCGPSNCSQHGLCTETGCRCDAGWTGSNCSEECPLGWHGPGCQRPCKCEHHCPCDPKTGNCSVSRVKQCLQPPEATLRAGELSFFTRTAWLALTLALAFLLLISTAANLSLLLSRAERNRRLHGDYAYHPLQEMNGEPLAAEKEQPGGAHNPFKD
inactive: [1] -0.078 | [2] 0.228 | [3] -0.014 | [5] 0.03 | [6] 0.112 | [8] 0.052 | [9] 0.083 | [10] -0.062 | [11] -0.028 | [13] -0.004 | [14] 0.054 | [15] -0.131 | [17] -0.067 | [18] -0.066 | [19] 0.002 | [20] -0.133

NELFCD (UniProt Q8IXH7)
Chain of UniProt Q8IXH7 (Q8IXH7 whole entry, looked up): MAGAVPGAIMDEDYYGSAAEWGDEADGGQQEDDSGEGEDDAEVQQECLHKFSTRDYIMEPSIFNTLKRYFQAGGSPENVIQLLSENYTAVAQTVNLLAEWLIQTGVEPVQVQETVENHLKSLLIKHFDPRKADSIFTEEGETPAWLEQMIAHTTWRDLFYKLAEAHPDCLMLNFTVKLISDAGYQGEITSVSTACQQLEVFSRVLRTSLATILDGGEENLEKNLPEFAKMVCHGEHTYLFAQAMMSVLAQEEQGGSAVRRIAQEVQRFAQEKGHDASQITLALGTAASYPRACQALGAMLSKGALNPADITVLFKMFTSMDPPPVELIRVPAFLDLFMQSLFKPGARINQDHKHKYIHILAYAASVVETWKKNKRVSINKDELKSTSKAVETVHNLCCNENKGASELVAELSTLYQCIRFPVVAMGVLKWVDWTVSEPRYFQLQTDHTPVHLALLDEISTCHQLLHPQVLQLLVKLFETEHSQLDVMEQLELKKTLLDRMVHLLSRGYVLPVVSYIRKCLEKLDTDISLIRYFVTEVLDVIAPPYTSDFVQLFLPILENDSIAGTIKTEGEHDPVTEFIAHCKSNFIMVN
inactive: [1] -0.038 | [2] -0.18 | [3] -0.04 | [5] -0.394 | [6] 0.101 | [8] 0.017 | [9] -0.036 | [13] 0.02 | [14] 0.18 | [15] 0.094 | [16] 0.15 | [17] 0.051 | [19] 0.167 | [20] 0

NDUFB1 (UniProt O75438)
inactive: [1] 0.034 | [2] 0.024 | [3] 0.06 | [5] -0.043 | [6] -0.052 | [8] 0.065 | [9] 0.059 | [10] 0.158 | [11] -0.087 | [13] -0.08 | [14] 0.067 | [15] 0.027 | [16] -0.001 | [17] 0.065 | [18] 0.025 | [19] -0.015 | [20] -0.009

NUMBL (UniProt Q9Y6R0)
inactive: [1] 0.144 | [2] -0.032 | [4] -0.032 | [5] 0.044 | [6] -0.026 | [7] 0.162 | [8] 0.111 | [9] -0.024 | [11] 0.011 | [12] -0.045 | [13] -0.018 | [14] -0.081 | [15] 0.121 | [16] -0.144 | [17] -0.005 | [18] 0.249 | [19] 0 | [20] 0.069
active: [3] -0.349

OPHN1 (UniProt O60890)
Chain of UniProt O60890 (O60890 whole entry, looked up): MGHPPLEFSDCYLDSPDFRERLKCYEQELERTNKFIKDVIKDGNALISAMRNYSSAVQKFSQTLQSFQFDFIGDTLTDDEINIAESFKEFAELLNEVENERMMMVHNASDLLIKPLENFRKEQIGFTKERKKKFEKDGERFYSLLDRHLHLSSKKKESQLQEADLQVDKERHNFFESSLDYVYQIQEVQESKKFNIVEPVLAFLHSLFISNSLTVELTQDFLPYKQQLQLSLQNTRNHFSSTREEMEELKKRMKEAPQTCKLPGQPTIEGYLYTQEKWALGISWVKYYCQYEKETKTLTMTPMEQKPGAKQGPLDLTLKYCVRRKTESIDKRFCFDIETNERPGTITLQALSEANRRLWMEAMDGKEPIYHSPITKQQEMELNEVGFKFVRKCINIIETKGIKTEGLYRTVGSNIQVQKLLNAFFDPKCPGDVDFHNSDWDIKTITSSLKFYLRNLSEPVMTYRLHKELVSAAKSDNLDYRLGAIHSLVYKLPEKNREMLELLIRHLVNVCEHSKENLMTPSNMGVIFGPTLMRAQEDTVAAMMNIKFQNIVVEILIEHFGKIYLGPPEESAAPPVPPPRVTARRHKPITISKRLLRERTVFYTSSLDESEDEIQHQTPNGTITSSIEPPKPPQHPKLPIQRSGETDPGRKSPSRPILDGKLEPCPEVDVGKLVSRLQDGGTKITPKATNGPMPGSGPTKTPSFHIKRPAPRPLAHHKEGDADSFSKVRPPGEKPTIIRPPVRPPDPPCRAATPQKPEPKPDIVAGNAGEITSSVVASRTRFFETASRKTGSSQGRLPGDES
inactive: [1] -0.086 | [2] -0.145 | [3] -0.021 | [4] -0.033 | [5] -0.146 | [6] 0.12 | [7] -0.042 | [8] -0.062 | [9] -0.034 | [10] 0.069 | [11] -0.146 | [12] -0.029 | [14] 0.218 | [15] -0.12 | [18] -0.018 | [19] 0.049 | [20] -0.037

OVCA2 (UniProt Q8WZ82)
inactive: [1] -0.087 | [2] 0.023 | [3] -0.019 | [4] -0.1 | [7] 0.095 | [8] 0.021 | [9] 0.044 | [12] -0.132 | [13] 0.013 | [14] 0.086 | [17] -0.048 | [18] -0.305 | [20] 0.06
